Source: PubChem BioAssay AID449728 (The Scripps Research Institute Molecular Screening Center, 2010)
Among all 330,000 compounds or so, about 900 (0.27%) were called active. The sample as a whole holds a higher share of actives than the screen did. A number with no mark means an inactive call.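 The calls were made as follows: active = inhibition above the campaign's mean inhibition across all tested compounds plus 3 SD (cut at about 9.9% in these data); inactive = the rest.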

Test: E. coli V3065 growth inhibition, primary screen, counter-screen for AddAB inhibitor project, absorbance, OD600 (AID 449728);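 also: uninfected addAB+ strain grown without phage in ampicillin broth; 0% = DMSO wells and 100% = ciprofloxacin 0.95 µg/ml wells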
Conditions: 18 h, at 11.9 µM, stronger effect = higher value
For `O=C(CN1C(=O)COc2ccc(Cl)cc21)N1CCOCC1`, the inhibition was 1.26%.
Compound `Cc1ccc(CSCC2Nc3ccc(C(=O)N4CCN(c5ccc(F)cc5)CC4)cc3NC2=O)cc1` (configuration not stated) has an inhibition of -0.76%.
With `CC(C)[C@@H]1COC(c2cccc(C3=N[C@H](C(C)C)CO3)c2)=N1` the inhibition was -0.25%.
With `CSCCC(NS(=O)(=O)/C=C/c1ccccc1)C(=O)N1CCC(C)CC1` (configuration not stated) the inhibition was -0.42%.
For `C/[N+]([O-])=C\c1ccc([N+](=O)[O-])o1`, the inhibition was 15.4% (active).
In the case of `COc1cc(C(=O)NC(=S)NCc2ccco2)cc(OC)c1OC`, the inhibition is reported as 14.7% (active).
In the case of `COc1ccc(Br)cc1/C=N/Nc1ccc(Cl)c(C(=O)O)c1`, the inhibition is reported as -3.01%.
Work on `CC(C)(C)N(Cc1ccccc1)C(=O)c1ccncc1` yielded an inhibition of -2.63%.
With `Cc1ccc(NC(=O)CN(C)C(=O)c2ccc(Br)o2)cc1` the inhibition was 0.43%.
With `O=C(CNCCO)NC12CC3CC(CC(C3)C1)C2` the inhibition was -2.56%.
Compound `CCn1cc(S(=O)(=O)c2cccc(C)c2)c(=O)c2cc(F)c(N3CCN(C)CC3)cc21` has an inhibition of -4.05%.
Compound `COc1ccc(S(=O)(=O)N2CCOCC2)cc1NC(=O)CSc1ncnc2ccccc12` has an inhibition of -2.21%.
With `O=C(O)CSc1nccc2ccccc12` the inhibition was -0.18%.
`CC(=O)Nc1ccc(NC(=O)COc2ccc(S(=O)(=O)NC(C)c3ccccc3)cc2)cc1` (configuration not stated) gave an inhibition of 2.38%.
For `NC(=O)NCCCC(=O)O`, the inhibition was -0.17%.
Work on `O=C(CN1CCN(c2ccccn2)CC1)NC1CCCCC1` yielded an inhibition of 1.09%.
Work on `CCOC(=O)c1ccc(NC(=O)CSc2nnc(COc3ccccc3OC)n2C)cc1` yielded an inhibition of 2.63%.
For `O=C(Nc1ccc2nc3n(c(=O)c2c1)CCCC3)c1ccc(Cl)nc1`, the inhibition was -2.17%.
`CC12C(=O)N(n3cnnc3)C(=O)C1C1C=CC2C1` (configuration not stated) gave an inhibition of 1.48%.
In the case of `C=CC1=C(C(=O)O)N2C(=O)[C@@H](NC(=O)/C(=N/OCC(=O)O)c3csc(N)n3)[C@H]2SC1`, the inhibition is reported as 97.6% (active).
For `Nc1nonc1-n1nnc(C(=O)N/N=C/c2cc(Br)ccc2O)c1CSC1=NCCS1`, the inhibition was 12.6% (active).
Work on `CSc1ccccc1NC(=O)C(C)N1C(=O)c2ccccc2S1(=O)=O` (configuration not stated) yielded an inhibition of -0.94%.
For `O=C(COC(=O)c1cc(S(=O)(=O)N2CCCCC2)ccc1Cl)NCc1ccco1`, the inhibition was -0.84%.
`O=C(/C=C/c1ccccc1Cl)Nc1ccc(S(=O)(=O)Nc2ncccn2)cc1` gave an inhibition of 0.84%.
`CCCCC(=O)Nc1nnc(S(=O)(=O)N(C)Cc2ccco2)s1` gave an inhibition of 1.69%.
For `O=C(CC1SC(N2CCCC2)=NC1=O)Nc1ccc(C(=O)NCCc2ccc(F)cc2)cc1` (configuration not stated), the inhibition was -1.3%.
Work on `COc1ccc([C@H]2CC(=O)C=C(/C=C/c3ccccc3)C2)cc1` yielded an inhibition of -0.71%.
For `O=C(O)C(c1ccccc1)N1C(=O)/C(=C\c2ccc(-c3cccc(Cl)c3)o2)SC1=S` (configuration not stated), the inhibition was -3.78%.
In the case of `Cc1cccc(NC(=O)Cn2cc(C(=O)c3ccco3)c3ccccc32)c1`, the inhibition is reported as 16.6% (active).
With `Oc1ccc2ccccc2c1N=Nc1nccs1` the inhibition was 13.9% (active).
Compound `Cc1ccc(C23CC4CC(CC(C(=O)NCC(=O)O)(C4)C2)C3)cc1` has an inhibition of 1%.
For `CCCCN(CC)CCNC(=O)c1[nH]c(C)c(C(C)=O)c1C`, the inhibition was -0.92%.
Compound `Cc1ccccc1NC(=O)NC1(C(=O)N2CCCC2)CCCCC1` has an inhibition of -1.26%.
`CCC1(C)Cc2c(sc3[nH]c(=S)n(Cc4ccccc4)c(=O)c23)CO1` (configuration not stated) showed an inhibition of -1.73%.
In the case of `O=c1ccc2c(-c3ccccc3S(=O)(=O)O)c3ccc(O)c(O)c3oc-2c1O`, the inhibition is reported as 20.2% (active).
`CCCCOC(=O)CCCc1ccc([N+](=O)[O-])cc1[N+](=O)[O-]` showed an inhibition of 0.76%.
For `CCCCNC(=O)c1cn(CC)c2cc(N3CCN(C(=O)c4ccco4)CC3)c(F)cc2c1=O`, the inhibition was 5.88%.
`COc1ccc(C(=O)COC(=O)c2ccc3ccccc3n2)cc1` gave an inhibition of 0.25%.
In the case of `Oc1c(Br)cccc1/C=N/Nc1c(F)c(F)c(F)c(F)c1F`, the inhibition is reported as 0.5%.
`CC(C)(C)NC(=O)COC(=O)c1cc(Br)ccc1Cl` gave an inhibition of -0.09%.
Work on `CCOc1ccccc1NC(=O)Cc1cccs1` yielded an inhibition of 1.04%.
`CC[C@H](C)[C@@H](C(=O)N1CCNCC1)n1cc([C@@H](N)Cc2ccc(O)cc2)nn1` showed an inhibition of -1.2%.
`Cc1cn(C2C=CC(CO)O2)c(=O)[nH]c1=O` (configuration not stated) gave an inhibition of 8.77%.
`COc1cc(NS(=O)(=O)c2ccc(NC(=O)c3ccc([N+](=O)[O-])cc3)cc2)ncn1` showed an inhibition of 1.53%.
For `Oc1c(Cl)cc(Cl)c(Cl)c1Cc1c(O)c(Cl)cc(Cl)c1Cl`, the inhibition was 12.2% (active).
Work on `O=C(CCC(=O)NNc1nc2ccccc2c2nc(-c3ccccc3)nn12)NCCCN1CCCC1=O` yielded an inhibition of -1.57%.
`CCCC(=O)OCC(=O)Nc1cc(Cl)ccc1[N+](=O)[O-]` gave an inhibition of 0.59%.
